# According to ChEMBL document CHEMBL1201862, “PubChem BioAssay data set” (2004):
# Potency and affinity values are given separately.
# Experiment: A High Throughput Confirmatory Assay used to Identify Novel Compounds that Inhibit Mycobacterium Tuberculosis in the absence of Glycerol using Purified and Synthesized Compounds (4).
# Type: functional
compound,measurement,value
Cc1cc(Br)ccc1NC(=O)c1cnc(N2CCN(c3ccccn3)CC2)c2ccccc12,IC90,> 51.1 µM (active)
